Screening results: PubChem BioAssay, National Center for Advancing Translational Sciences (NCATS)
Rows were chosen to be rich in hits. Some 1.4% of all compounds tested hit in one or more screens of this group.
TrxR1 substrate – rat thioredoxin reductase 1 substrate activity; O89049; AID 588456; hit rate 0.01% among 390,000; purified TrxR1 substrate turnover, NADPH consumption readout; Potency, µM (highest dose often 114 µM); also: nearly all actives have a fitted effect of over 50% in size
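Rat TrxR1, dispensed at 90 nM, was prereduced with 400 uM NADPH (final) for 5 min at ~22 deg C, then incubated with compound 15 min before 400 uM selenite. A first-read NADPH fluorescence drop versus no-compound background flagged substrates.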
pAkt inh – blocks phosphorylation of Akt; Neuro2A IGF-stimulated pAkt S473 HTRF, 20 min; stronger effect = lower value; hit rate 0.32% among 360,000; activity change, % for hits at 50 µM; in the data active = activity change below about -80%; inconclusive = mostly about -51% to -80%
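Neuro2A cells (4,500/well, DMEM with 0.5% FBS) were treated with compound at a single 50 µM final concentration, stimulated with 6 nM IGF for 20 min at 37 °C, and lysed. Phospho-Akt Ser473 was read by HTRF as 665/615 ratio ×10^4.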
Pin1 inh – human Pin1 inhibition; AID 504891; Q13526; hit rate 0.009% among 390,000; Pin1 FP peptide displacement, HiFluor488, 10 min; Potency, µM (highest dose often 115 µM), most hits filed as inhibitors; active = well fitted inhibition curve with a large enough effect in the polarisation, with a control signal flat, not every such curve was filed as active; inconclusive = small, poorly fitted or top-dose-only effect, or effect the other way, or a change in a side signal; inactive = no such curve, though single readings can be large or run the other way; the % refers to the polarisation
Target sequence (Q13526 whole entry, looked up): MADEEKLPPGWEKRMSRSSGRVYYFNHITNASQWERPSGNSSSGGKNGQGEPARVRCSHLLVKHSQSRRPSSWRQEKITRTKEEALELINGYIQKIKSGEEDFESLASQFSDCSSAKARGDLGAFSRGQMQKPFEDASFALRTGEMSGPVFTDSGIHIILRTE
AT treatment – potential ataxia-telangiectasia treatments restoring KAP-1 phosphorylation | F2112 A-T fibroblasts, KAP-1 phosphorylation AlphaLISA; neocarzinostatin DNA damage 30 min before lysis | Potency, µM (titrated, usually from 57.5 µM), hits mostly activators | hit rate 0.19% among 320,000 | AID 485349; also: nearly all actives have a fitted effect of over 45% in size
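ATM-like activity read as KAP-1 phosphorylation via AlphaLISA donor/acceptor antibody pairs after lysis and 6 hr at 25C. Cells were ATM-null patient fibroblasts (F2112, hTERT), dosed 60 min, then exposed to the DSB inducer NCS for 30 min.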
N370S GC – inhibitors or activators of N370S glucocerebrosidase for Gaucher disease; P04062; N370S GC spleen homogenate, 4MU-glucoside fluorescence; Potency, µM (highest dose often 59.4 µM), actives largely listed as inhibitors; hit rate 0.092% among 330,000
rTrxR1 inhibitor – blocks rat thioredoxin reductase 1; hit rate 1% among 390,000; Potency, µM (top dose mostly 114 µM), actives largely listed as inhibitors; recombinant rTrxR1, NADPH fluorescence consumption, selenite substrate; also: nearly all actives have a fitted effect of over 65% in size
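Rat TrxR1 (90 nM in the dispensed reagent) was pre-reduced with 400 uM NADPH for 5 min at room temperature, then incubated with compound for 15 min. After 400 uM selenite was added, NADPH fluorescence (Ex 340/Em 450 nm) was followed for 8 min.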
Numbers stand for hits; ! = a repeat was not active. Unless noted, calls follow the shape of the dose curve; as a rule, active = well fitted curve in the direction sought with a large enough effect; inconclusive = small, poorly fitted or top-dose-only effect, or another doubt; inactive = no such curve, though single readings can be large; an effect the other way counts as inactive or inconclusive.

COc1ccc(C(=O)c2cccc(C(=O)c3ccc(OC)c(C)c3)c2)cc1C was read as TrxR1 substrate inactive, pAkt inh inactive, Pin1 inh inactive, AT treatment inactive, N370S GC inactive and rTrxR1 inhibitor inactive.
Screening CCCCN(CC)CCCNC(=O)c1cn(CC(C)C)c(=O)c2c1c1ccccc1n2C returned TrxR1 substrate inactive, pAkt inh inactive, Pin1 inh inactive, AT treatment 25µM, N370S GC inconclusive and rTrxR1 inhibitor inactive.
`O=C1/C(=C/c2ccc(O)c(O)c2)Oc2ccccc21` gave N370S GC inactive.
`Cc1noc(Cn2c(=O)c3ccccc3n(CC(=O)Nc3cc(Cl)ccc3C)c2=O)n1` gave TrxR1 substrate inactive, Pin1 inh inactive and rTrxR1 inhibitor inactive.
CN(C)CCCC(=O)c1ccc2c(c1)OCO2 was read as TrxR1 substrate inactive, pAkt inh inactive, Pin1 inh inactive, AT treatment inactive, N370S GC inactive and rTrxR1 inhibitor inactive.
CCc1ccc(CNC(=O)Cn2nc(C)c3nn(-c4ccc(Cl)cc4)c(C)c3c2=O)cc1 was read as TrxR1 substrate inactive, Pin1 inh inactive and rTrxR1 inhibitor inactive.
Fc1ccc(/C=C/c2ccc3ccccc3n2)cc1 was read as TrxR1 substrate inactive and rTrxR1 inhibitor inconclusive.
Screening Cc1cc(C)cc(N2C(=O)CC(Sc3nnnn3-c3ccccc3)C2=O)c1 (stereo not given) returned TrxR1 substrate inactive, pAkt inh inactive, Pin1 inh inactive, AT treatment inactive, N370S GC inactive and rTrxR1 inhibitor 11µM.
O=C(/C=C/Sc1ccccc1)c1ccccc1 was read as TrxR1 substrate inactive, pAkt inh inactive, Pin1 inh inactive, N370S GC inactive and rTrxR1 inhibitor 11.2µM.
Screening CC(C)(C)OC(=O)NCC12C=CC(O1)C1C(=O)N(Cc3ccccc3)C(=O)C12 (stereo not given) returned TrxR1 substrate inactive, pAkt inh inactive, Pin1 inh inactive, N370S GC inactive and rTrxR1 inhibitor inconclusive.
For CCCCCCNC(=O)Nc1ccc(S(=O)(=O)Nc2ccc(CCNC[C@H](O)COc3ccc(O)cc3)cc2)cc1 the results were N370S GC 7.94µM.
`Cc1cnc2c3c(cc(Cl)c2c1)-c1ccccc1S(=O)(=O)N3` gave TrxR1 substrate inactive, Pin1 inh inconclusive and rTrxR1 inhibitor 32µM.
Screening Cc1ccc(-c2ccc(C(=O)NCc3ccc(Cl)cc3)o2)c2ccccc12 returned TrxR1 substrate inactive, pAkt inh inactive, Pin1 inh inactive, AT treatment inactive, N370S GC inactive and rTrxR1 inhibitor 32µM.
For CC[C@@H]1[C@H]2CCCC(=O)N3CC[C@@H](C[C@@H]1OC(=O)Nc1ccc4c(c1)OCO4)[C@@H]23 the results were TrxR1 substrate inactive and rTrxR1 inhibitor inactive.
CCC(=Nc1ccc(Cc2ccncc2)cc1)c1c(O)n(C)c(=O)n(C)c1=O was read as TrxR1 substrate inactive, pAkt inh -120.7%!, Pin1 inh inactive, AT treatment inactive, N370S GC inactive and rTrxR1 inhibitor inactive.
Screening CCOc1ccc(CCNC(=O)/C=C/c2ccco2)cc1OCC returned TrxR1 substrate inactive, pAkt inh inactive, Pin1 inh inactive, AT treatment inactive, N370S GC inactive and rTrxR1 inhibitor 20µM.
Screening COc1ccc(C(=O)N/N=C/c2ccc(N3CCOCC3)o2)cc1OC returned TrxR1 substrate inactive, pAkt inh inactive, Pin1 inh inactive, AT treatment inactive, N370S GC inactive and rTrxR1 inhibitor 28µM.
`CCCOc1ccc(N2C(=O)CC(N(O)c3ccccc3)C2=O)cc1` (stereo not given) gave TrxR1 substrate inactive, pAkt inh inactive, Pin1 inh inactive, AT treatment inactive, N370S GC inactive and rTrxR1 inhibitor 7.9µM.
`COC(=O)c1c(NC(=O)COc2ccc(OC)cc2)sc2c1CCC(C)C2` (stereo not given) gave TrxR1 substrate inactive, Pin1 inh inactive and rTrxR1 inhibitor inactive.
